Consider three molecules from PubChem BioAssay.

A short description of assay [1]: viability loss in pontine glioma line – cell-based, SU-DIPG-XVII, MIPE5.0, CellTiter-Glo, qHTS, dose response (AID 1347060; cut-off not given, nearly all actives have AC50 up to about 26 µM;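 as to AC50: cells exposed to compound for 48 hours before viability readout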). Conditions: CellTiter-Glo ATP luminescence. In general terms: ATP-based viability assays read luminescence as a measure of living cells.
The nature of assay [2]: viability loss in pontine glioma line – cell-based, JHH-DIPG-1, MIPE4.0, CellTiter-Glo, qHTS, dose response (AID 1347062; cut-off not given, nearly all actives have AC50 up to about 27 µM;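 as to AC50: cells exposed to compound for two days before readout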). Conditions: JHH-DIPG-1 viability, CellTiter-Glo ATP luminescence.
A short description of assay [3]: viability loss in pontine glioma line – cell-based, SU-DIPG-IV, MIPE4.0, CellTiter-Glo, qHTS, dose response (AID 1347063; cut-off not given, nearly all actives have AC50 up to about 30 µM;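 also: compound exposure lasted 48 hours before the viability readout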). Conditions: CellTiter-Glo ATP luminescence.
A short description of assay [4]: viability loss in pontine glioma line – cell-based, SU-DIPG-XXV, MIPE5.0, CellTiter-Glo, qHTS, dose response (AID 1347065; cut-off not given, nearly all actives have AC50 up to about 26 µM;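 also: cells exposed to compound for 48 hours before ATP readout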). Conditions: CellTiter-Glo ATP luminescence.
Assay [5] can be described thus: growth inhibition of DIPG cells – cell-based, MIPE5.0 library, qHTS (AID 1347068; cut-off not given, nearly all actives have IC50 up to about 30 µM;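 also: cells exposed to compound for 48 hours before viability readout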). Conditions: SU-DIPG-XXV viability. In general terms: qHTS replaces the single test concentration by a dilution series.
Assay [6] can be described thus: growth inhibition of DIPG cells – cell-based, MIPE4.0 library, CellTiter-Glo luminescence, qHTS (AID 1347066; cut-off not given, nearly all actives have AC50 up to about 30 µM;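 also: cells exposed to compound for 48 hours before readout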). Conditions: SU-DIPG-VI viability, CellTiter-Glo ATP luminescence.
Assay [7] in a line: JHH-DIPG-1 glioma cell viability, MIPE5.0 library, CellTiter-Glo luminescence, qHTS (AID 1347067; cut-off not given, nearly all actives have AC50 up to about 26 µM;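 also: cells exposed to compound for 48 hours before readout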). Conditions: JHH-DIPG-1 glioma viability, CellTiter-Glo ATP luminescence.
Assay [8] can be described thus: compounds altering HSF1 focus formation in cells – imaging, Selleck Cancer Library (AID 1347162; in the data active = plate-normalised HSF1 focus index below about 0.46). Conditions: human cells, HSF1 nuclear foci imaging, at 10 µM; SSMD: measured here: HSF1 foci SSMD mean; cell count: measured here: cell number; plate-normalised HSF1 focus index: stronger effect = lower value.
Assay [9] in a line: growth inhibition, single agent or in combination, cell-based, chromothripsis tumors, cisplatin or BGB combos (AID 1671449).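 Also: cells exposed for 96 hours; 0% = vehicle DMSO and 100% = killing by high DMSO.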 Conditions: LFS_MB_P medulloblastoma cells.
The nature of assay [10]: growth inhibition, single agent and combos, cell-based, chromothripsis tumors, cisplatin or BGB combos (AID 1671450).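 Also: cells exposed to compound for four days; 0% = vehicle DMSO and 100% = cell killing by high DMSO.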 Conditions: HDN33 neuroblastoma cells, stronger effect = higher value.
The nature of assay [11]: growth inhibition, single agents and combos, ICB984, cell-based, cisplatin or BGB combos, synergistic combos for chromothripsis tumors (AID 1671451; call rule not given here;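 also: cells exposed for 96 hours before readout; 0% = vehicle DMSO and 100% = killing by high DMSO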). Conditions: ICB984 medulloblastoma cells, drug combinations, stronger effect = higher value.
Assay [12] is described as follows: growth inhibition, single agents and combos, HTB85, cell-based, BGB or cisplatin IC20 combos, synergistic combos for chromothripsis tumors (AID 1671453).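 Also: cells exposed for 96 hours before readout; 0% = vehicle DMSO and 100% = high DMSO killing control.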 Conditions: HTB85 osteosarcoma cells, drug combinations, stronger effect = higher value.
Assay [13] in a line: growth inhibition, MDA-MB-436, cell-based, BGB or cisplatin combos, synergistic combos for chromothripsis tumors (AID 1671458; call rule not given here;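 also: cells exposed for 96 hours; 0% = vehicle DMSO and 100% = killing by high DMSO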). Conditions: MDA-MB-436 breast carcinoma growth inhibition, drug combinations, stronger effect = higher value.
A short description of assay [14]: BT084 cell growth, single and combined drugs, ICGC_MB145, cisplatin and BGB IC40 combos (AID 1671461).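 Also: cells exposed to drugs for 96 hours; 0% = vehicle DMSO and 100% = high DMSO full killing control.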 Conditions: BT084 medulloblastoma cells, drug combinations, stronger effect = higher value.
Assay [15] is described as follows: RCMB18 cell growth, single agent and combined, cisplatin and BGB IC40 combos (AID 1671462).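 Also: cells exposed to compound for four days.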 Conditions: RCMB18 medulloblastoma cells, stronger effect = higher value.

Values joined by “and” are separate entries in the source; they are usually repeats but may differ in a detail not shown here. Equal values may be shown once. Inconclusive results are not listed. Active and inactive are the calls of the source. Rule as the data show it, unless noted: active = inhibition above about 80%; inactive = the rest.

Usually AC50 stands for the midpoint of the concentration-response curve, whichever way the signal moves. One may read the IC50 as the concentration needed to halve the response being measured. By inhibition is commonly meant the drop in the measured response relative to a control, in per cent.

As to `C[C@@H]1COC(Nc2ccc3ncnc(Nc4ccc(OCc5nccs5)c(Cl)c4)c3c2)=N1`, the AC50 in [1] was 20.9 µM (active); in [2], 18.7 µM (active); in assay [3] it was 16.6 µM (active); in assay [4] it was 20.9 µM (active). In assay [5], the IC50 was 23.5 µM (active).

Turning to `C[C@]1(c2nc3c(C(N)=O)cccc3[nH]2)CCCN1`, the molecule was called inactive in [1], in assay [2], in assay [3], in [4], in assay [6] and in assay [7]. Besides, the SSMD in assay [8] is 0.253. In addition, in assay [8], the cell count stood at 7190. In assay [8], the plate-normalised HSF1 focus index is 1.01 (inactive). Further, the inhibition was -27.2% (inactive) and -25.3% (inactive) in assay [9] (at 0.5 µM, stronger effect = higher value); -35.2% and -15.1% in assay [9] (measured here: combination with BGB IC20, at 0.005 µM); -26.8% and -17.3% in assay [9] (measured here: combination with BGB IC40, at 0.005 µM); -28.3% and -28.8% in assay [9] (measured here: combination with BGB IC40, at 0.05 µM); -54% and -57% in assay [9] (measured here: combination with cisplatin, at 0.5 µM, stronger effect = higher value); -58.4% and -45% in [9] (measured here: combination with cisplatin, at 5 µM, stronger effect = higher value). For the same molecule, the inhibition in [10] (BGB combo, at 5 µM) was -41.3% and 0.864%; in assay [10] (at 0.5 µM), -26.5% (inactive) and -7.62% (inactive); in assay [10] (cisplatin combo, at 5 µM) it was -8.25% and -1.94%; in [10] (measured here: with BGB IC20 combination, at 0.5 µM), -35.3% and -12.7%; in assay [10] (measured here: with cisplatin IC20 combination, at 0.5 µM), -24.4% and -3.22%; in [10] (single agent, at 5 µM) it was -21.8% and -0.922%. Besides, the inhibition in assay [11] (BGB IC20 combo, at 0.005 µM) was -10.4% and 0.353%; in [11] (BGB IC40 combo, at 0.005 µM) it was -32.9% and -29.7%; in assay [11] (BGB IC40 combo, at 0.05 µM), -67.4% and -16%; in assay [11] (at 0.5 µM), -18.7% (inactive) and -15.6% (inactive); in assay [11] (cisplatin combo, at 0.05 µM), -73.4% and -19.3%; in assay [11] (cisplatin combo, at 0.5 µM), -14.2% and -3.56%. Further, the inhibition in [11] (cisplatin combo, at 5 µM) was -53.1% and -59.6%; in assay [11] (measured here: 5 uM single agent, at 5 µM) it was -10.3% and -11.7%; in [12] (at 0.5 µM), -20.2% (inactive) and -2.71% (inactive); in [12] (measured here: with BGB IC20, at 0.5 µM), -24.9% and -6.8%; in [12] (measured here: with BGB IC20, at 5 µM), -10.1% and -13%; in assay [12] (measured here: with cisplatin IC20, at 0.5 µM) it was -31.1% and -8.43%. Besides, the inhibition in assay [12] (measured here: with cisplatin IC20, at 5 µM) was -30% and -31.9%; in assay [12] (single agent, at 5 µM) it was -4.02% and -2.12%; in [13] (at 0.5 µM), -1.32% (inactive) and -13.2% (inactive); in assay [13] (measured here: BGB combination, at 0.5 µM), -3.82% and -21.5%; in [13] (measured here: BGB combination, at 5 µM), -15.2% and -14.8%; in assay [13] (measured here: cisplatin combination, at 0.5 µM), -9.15% and -22.2%. The inhibition is 7.37% and -17% in [13] (measured here: cisplatin combination, at 5 µM); -14.1% (inactive) and -22% (inactive) in [14] (at 0.5 µM); -37.9% and -21.6% in assay [14] (cisplatin combination, at 0.5 µM); 2.98% and -9.14% in assay [14] (cisplatin combination, at 5 µM); 13.6% and 2.76% in [14] (measured here: BGB IC40 combination 0.05 uM, at 0.05 µM); -8.42% and -18.5% in assay [14] (single agent, at 5 µM). Also, the inhibition in [15] (at 0.5 µM) is -11.5% (inactive) and -16.6% (inactive); in assay [15] (cisplatin combo, at 5 µM) it was -70.2% and -50.3%; in assay [15] (measured here: BGB IC40 combination, at 0.05 µM), -22.5% and 6.81%; in assay [15] (measured here: combination with cisplatin, at 0.5 µM), -15.1%; in [15] (single agent, at 5 µM) it was -28.5% and -25.1%.

Take `COC[C@H](NC(=O)c1cnc(C)s1)C(=O)N[C@@H](COC)C(=O)N[C@@H](Cc1ccccc1)C(=O)[C@@]1(C)CO1`: the AC50 was 0.186 µM (active) in assay [1], 0.148 µM (active) in assay [2], 0.148 µM (active) in [3] and 0.332 µM (active) in assay [6].
